Consider 95 compounds from PubChem BioAssay AID720579 (National Center for Advancing Translational Sciences (NCATS), 2013).

In all, about 310,000 compounds went through this assay and about 1,900 (0.61%) were called active. Entries that show only a call come without a potency. About 8% were inconclusive and are not listed. The sample as a whole holds a higher share of actives than the screen did. Values without a mark were called inactive. The call rests on the fitted dose curve; tested in A549 cells.
Potency means the concentration at half of the fitted maximal effect.

The nature of this assay: qHTS for Stage-Specific Inhibitors of Vaccinia Orthopoxvirus: mCherry Reporter Primary qHTS. Further: nearly all actives have a fitted effect of over 35% in size. As to conditions: Vaccinia virus mCherry reporter infection, fluorescence; series mostly up to 36.5 µM. Background: qHTS replaces the single test concentration by a dilution series.
With `CCOC(=O)[C@]12CCCC=C1N(CCC1=CCCCC1)C(=O)[C@H](CC(=O)N1CCN(C(=O)c3ccco3)CC1)C2`, the Potency result is “inactive”.

Take `Cc1cc(C)nc(N/N=C/c2c(C)oc3ccccc23)n1`: the Potency entry is “inactive”.

`CC(NC(=O)CSc1nc2c(cc1C#N)CN(C)CC2)c1ccccc1` (stereo not given): the Potency was 10 µM (active).

For `CC(C)c1cc(C(=O)NC2CCCCCC2)c2ccccc2n1`, the Potency entry is “inactive”.

As for `CCc1c(-c2ccc(F)cc2)ncn1Cc1cccc(-c2ccccc2)c1`, the Potency entry is “inactive”.

Turning to `CCc1cc2c(N3CCN(c4nnc(CC)s4)CC3)ncnc2s1`, the Potency is 12.6 µM (active).

Take `CCCCn1nnnc1C(c1cccc(OC)c1OC)N1CCN(C/C=C/c2ccccc2)CC1` (stereo not given): the Potency result is “inactive”.

On to `CC(O)(c1cccc(F)c1)c1nc(-c2ccc3c(c2)OCO3)cs1` (stereo not given), for which the Potency entry was “inactive”.

In the case of `COC(=O)c1ccccc1N=NNc1ccc([N+](=O)[O-])cc1`, the Potency entry was “inactive”.

With `CN(C(=O)c1cccc(NC(=O)Cc2cccc([N+](=O)[O-])c2)c1)C1CCCCC1`, the Potency was 10 µM (active).

Consider `Cc1c(Cl)c([N+](=O)[O-])nn1Cc1ccc(C(=O)N/N=C\c2cc(Cl)ccc2O)o1`, for which the Potency was 6.31 µM (active).

As for `CCOC(=O)[C@]12CCCC=C1N(CCC1=CCCCC1)C(=O)[C@H](CC(=O)NCCCOC)C2`, the Potency result is “inactive”.

`CC(C)NC(=O)c1ccc(Cl)cc1Cl`: the Potency result is “inactive”.

`O=C(CCCN1C(=O)/C(=C/c2cccs2)SC1=S)Nc1ccc(O)cc1`: the Potency was 10 µM (active).

For the compound `CC(C)OC(=O)c1ccc(NCc2cc(O)ccc2O)cc1Cl`, the Potency is 4.47 µM (active).

Regarding `CN(C)S(=O)(=O)c1cccc(NC(=O)COC(=O)c2cc(=O)[nH]c(=O)[nH]2)c1`, the Potency entry is “inactive”.

On to `Cc1cccc(Nc2cc(C)nc(-n3nc(C)cc3C)n2)c1`, for which the activity change, negative = inhibition was -3.8% [at 7.34 µM].

Turning to `CC(=O)Nc1ccc(C=Cc2ccc([N+](=O)[O-])cc2)cc1`, the Potency entry is “inactive”.

For the compound `COc1cccc(CNc2nc(NCc3cccs3)nc3ccsc23)c1`, the Potency result is “inactive”.

For `CCCC[C@@H]1CN=C(N)N1CCc1cccc(F)c1`, the Potency entry was “inactive”.

On to `CCCCC(=O)N(C)c1c(CC)nc2c(OCc3ccc(S(C)(=O)=O)cc3)cccn12`, for which the Potency result is “inactive”.

With `COc1ccc(/C=N/Nc2nc3ccccc3c(=O)[nH]2)cc1`, the Potency result is “inactive”.

With `COc1ccc(C(O)c2nc(-c3ccc4c(c3)OCO4)cs2)cc1` (stereo not given), the Potency result is “inactive”.

With `Cc1ccc(SCc2c(C(=O)N/N=C/C3CC=CCC3)nnn2-c2nonc2N)cc1` (stereo not given), the Potency entry was “inactive”.

As for `Cc1cccc(NC(=O)COC(=O)c2ccccc2OCc2cccc(Br)c2)c1`, the Potency result was “inactive”.

`CCCCOCCCNC(=O)C[C@@H]1C[C@@]2(C(=O)OCC)CCCC=C2N(CCC2=CCCCC2)C1=O`: the Potency result is “inactive”.

As for `Cc1cc(C(=O)CCC(=O)NNC(=O)c2ccccc2O)c(C)s1`, the Potency result is “inactive”.

Consider `CCCCCCCNc1ccc(/C=C/c2ccnc3ccccc23)cc1`, for which the Potency entry was “inactive”.

`COc1ccc(-c2coc3c(C(=O)NC(C)C)cccc23)c(C)c1`: the Potency result was “inactive”.

Turning to `CCOC(=O)c1ccn(S(=O)(=O)c2ccc(C)cc2)c1-c1ccccc1`, the Potency result was “inactive”.

For the compound `COc1ccc(C(=O)N2CCCCC2c2cc(C(=O)Nc3ccccc3)no2)cc1` (stereo not given), the Potency entry is “inactive”.

On to `Cc1cn(COC/C=C/c2ccccc2)c(=O)[nH]c1=O`, for which the Potency entry was “inactive”.

`Cc1c(CCO)sc[n+]1CC(=O)c1ccc2ccccc2c1`: the Potency entry was “inactive”.

`[O-][n+]1onc2c1CCc1[nH]c(-c3ccccc3)nc1-2`: the Potency was 15.8 µM (active).

`CN(C)CCNC(=O)c1ccc(-c2cn3c(-c4ccc(Oc5ccccc5)cc4)cnc3cn2)cc1`: the Potency result was “inactive”.

For `CC(=O)/C(=N\Nc1ccc(Cl)cc1Cl)Sc1cccc2cccnc12`, the Potency was 3.55 µM (active).

Consider `CCCc1nc2c3ccccc3ccn2c1Cc1ccccc1C(F)(F)F`, for which the Potency result was “inactive”.

As for `Cc1ccccc1S(=O)(=O)NC(=O)C1(C)CCN1C(=O)C1(c2ccccc2)CCCC1` (stereo not given), the Potency result is “inactive”.

For the compound `CC1(C(=O)Nc2ccc3c(c2)OCCO3)CCN1C(=O)Cc1cc(F)ccc1F` (stereo not given), the Potency entry was “inactive”.

In the case of `COc1ccc2sc(-c3ccc(S(C)(=O)=O)cc3)c(C#Cc3cncn3C)c2c1`, the Potency entry was “inactive”.

For the compound `CCOC(=O)C1=CCC(c2ccc(F)cc2)N(S(=O)(=O)c2ccc(C)cc2)C1` (stereo not given), the Potency entry was “inactive”.

Turning to `CCN(CC)S(=O)(=O)c1ccc(N2CCN(C)CC2)c(NC(=O)Nc2ccccc2F)c1`, the Potency result is “inactive”.

Consider `S=C(NCc1cccnc1)Nc1ccc(Cl)cc1Cl`, for which the Potency entry is “inactive”.

Turning to `COC(=O)C1=CN(Cc2ccc(OC)c(OC)c2)C=C(C(=O)OC)C1c1cccs1`, the Potency result is “inactive”.

Take `COC(=O)CC1C(C)(C)C(OC(C)=O)C2CC3=C4CC(=O)OC(c5ccoc5)[C@]4(C)CCC3[C@@]1(C)C2=O` (stereo not given in full): the Potency result was “inactive”.

For `CC1=C(C(=O)N2CCOCC2)CC(CC(=O)NCC2CCCCC2)C(=O)N1Cc1ccc(F)cc1` (stereo not given), the Potency result is “inactive”.

As for `CC(C)(C)C1CCC(=O)N2CCC[C@]2(c2ccccc2)C1` (stereo not given in full), the Potency entry was “inactive”.

On to `COc1cccc(/C(C)=N/Nc2ncc(Cl)cc2Cl)c1`, for which the Potency entry is “inactive”.

Take `CCC(c1nnnn1-c1ccc2c(c1)OCCO2)N1CCN(c2ccc(C(F)(F)F)cn2)CC1` (stereo not given): the Potency entry was “inactive”.

On to `COc1cc(C(=O)N[C@@H](C)C(=O)NCc2ccco2)cc(OC)c1OC`, for which the Potency entry was “inactive”.

For `CC1(C(=O)NS(=O)(=O)c2ccccc2)CCN1C(=O)C/C=C/c1ccccc1` (stereo not given), the Potency result was “inactive”.

`CC1(c2cccc(Br)c2)NC(=O)N(CC(=O)NCCC2=CCCCC2)C1=O` (stereo not given): the Potency entry was “inactive”.

With `COc1ccccc1CNc1nc(Nc2ccccc2Cl)c2sccc2n1`, the Potency entry is “inactive”.

On to `Cc1sc(NC(=O)C2=COCCO2)c(C#N)c1C`, for which the Potency result is “inactive”.

As to `COc1ccc(-c2cc(C(=O)N/N=C/c3cccnc3)c3ccccc3n2)c(OC)c1`, the Potency result was “inactive”.

For `CCCC[C@@H]1CN=C(N)N1CCCC`, the Potency entry is “inactive”.

In the case of `CCN1C(=O)[C@H]2[C@@H](c3ccc(C(F)(F)F)cc3)N[C@]3(CCCN(Cc4ccc(Br)cc4)C3=O)[C@H]2C1=O`, the Potency entry was “inactive”.

`Oc1ccc(N=Nc2nccs2)c(O)c1`: the Potency was 3.98 µM (active).

As to `CCCCCCCCN1C(=O)[C@H](CC(=O)NCC23CC4CC(CC(C4)C2)C3)C[C@@]2(C(=O)OC)CCCCC=C12`, the Potency entry is “inactive”.

Take `COc1ccc2c(c1O)-c1cccc3c1[C@@H](C2)N(C)CC3`: the Potency result is “inactive”.

As to `CC(C)C1N=C2c3ccccc3N=C(SCC(=O)c3ccc(O)c(O)c3)N2C1=O` (stereo not given), the Potency is 11.2 µM (active).

For the compound `COc1ccc(NS(=O)(=O)c2ccc3oc(SCC(N)=O)nc3c2)cc1`, the Potency is 3.55 µM (active).

For the compound `Cc1ccc(C(O)c2ncc(-c3ccccc3F)[nH]2)cc1F` (stereo not given), the Potency entry is “inactive”.

Take `COc1ccc(C(C#N)=C2C=CC(=NO)c3ccccc32)cc1`: the Potency result was “inactive”.

Turning to `CC1(C(=O)Nc2cccc3c2CCCC3)CCN1C(=O)CCc1ccc(Cl)cc1Cl` (stereo not given), the Potency result is “inactive”.

With `C=C1C=C(C(F)F)n2ncc(C(=O)NCCc3ccccc3OC)c2N1`, the Potency entry was “inactive”.

As for `Oc1ccccc1-c1cc(-c2ccc(Cl)cc2)n[nH]1`, the Potency was 8.91 µM (active).

`Cc1cc2ccccn2c1C(=O)c1cccc(F)c1`: the Potency entry was “inactive”.

For `C/C(=N\NC(=O)c1ccoc1C)c1ccccc1O`, the Potency was 1.12 µM (active).

`O=C(c1ccc(CS(=O)Cc2ccccc2Cl)o1)N1CCN(c2ccccc2)CC1` (stereo not given): the Potency result was “inactive”.

On to `CC(C)n1ncc2c(C(=O)N3CCN(Cc4cccs4)CC3)cc(C3CC3)nc21`, for which the Potency result is “inactive”.

Turning to `Cc1ccc(S(=O)(=O)N2CCN(c3ncnc4ccccc34)CC2)cc1`, the Potency entry is “inactive”.

`CC(C)C[C@@H]1Cc2[nH][nH]c(=O)c2[C@H](CCc2ccccc2)O1`: the Potency result was “inactive”.

On to `Cc1ccsc1C(=O)N/N=C/c1ccc([N+](=O)[O-])cc1`, for which the Potency result is “inactive”.

Turning to `CCN1CCCC1CNC(=O)c1ccc2c(c1)NC(=O)/C(=C\c1ccccc1F)S2` (stereo not given), the Potency result was “inactive”.

For the compound `CC1=C(C(=O)N(C(C)C)C(C)C)CC(CC(=O)NCC2CCCCC2)C(=O)N1Cc1ccccc1` (stereo not given), the Potency entry is “inactive”.

Take `OC(CBr)C[n+]1cccc2cc(Br)ccc21` (stereo not given): the Potency result was “inactive”.

Take `C=CC(=O)Nc1ccc(Nc2ccnc(Nc3ccc(N4CCN(C)CC4)cc3)n2)cc1`: the Potency was 5.01 µM (active).

In the case of `Cc1cc(C)nc(N/N=C/c2c(CO)cnc(C)c2O)n1`, the Potency is 12.6 µM (active).

Take `CC1CCN(C2=NC(=O)/C(=C/c3ccc(O)cc3)S2)CC1`: the Potency entry is “inactive”.

`OCC(O)C(O)C(O)C(O)C=Nc1ccc(/C=C/c2ccnc3ccccc23)cc1` (stereo not given): the Potency entry is “inactive”.

For `O=C(CC(CC(=O)c1ccccc1)c1ccco1)c1ccccc1`, the Potency entry was “inactive”.

For `Cc1ccc(S(=O)(=O)N2CCC(C(=O)Nc3cc(C)ccc3C)CC2)cc1`, the Potency entry was “inactive”.

For `O=C(Nc1ccccn1)C1CCN(S(=O)(=O)c2ccccc2)CC1`, the Potency result was “inactive”.

As for `CC1Cc2ccccc2N1S(=O)(=O)c1ccc(Cl)nc1` (stereo not given), the Potency was 15.8 µM (active).

On to `O=C(CCCCCNC(=O)c1ccccc1)N/N=C/c1ccccc1`, for which the Potency entry was “inactive”.

As to `O=[N+]([O-])c1ccc(/C=C/c2ccc3cccnc3c2)cc1`, the Potency entry is “inactive”.

On to `Cc1cc(NC(=O)CSc2nc3c(cc2C#N)CCCCC3)no1`, for which the Potency entry was “inactive”.

For the compound `CCC1NC(=O)c2cccnc2-n2c1nc1ccc(C)cc1c2=O` (stereo not given), the Potency result was “inactive”.

In the case of `Cc1cccc(C(=O)C(O)(c2ccccc2)C2CCCCC2=O)c1` (stereo not given), the Potency entry is “inactive”.

Turning to `Cc1cc(C)c2c(=O)n3c(nc2c1)C(CC(C)C)NC(=O)c1cc2ccccc2cc1-3` (stereo not given), the Potency was 10 µM (active).

Turning to `COc1ccc(-c2cc(C(=O)Nc3ccccc3O)c3ccccc3n2)cc1`, the Potency result was “inactive”.

Turning to `CC(C)(C)NCC(O)COc1cccc2[nH]c(=O)[nH]c12` (stereo not given), the Potency result was “inactive”.

With `Cc1cc2ccccn2c1C(C[N+](=O)[O-])c1c(F)cccc1Cl` (stereo not given), the Potency is 10 µM (active).

Regarding `Cc1ccc2nc(-c3ccccc3)c(CC3CCCCC3)n2c1`, the Potency entry was “inactive”.
